Data as given in PubChem BioAssay (NCATS).
“And” between values parts separate entries of the source, which are not always exact repeats. Identical values can stand only once. Records with an inconclusive call do not appear. The source made the active and inactive calls. Calls come from the whole dose curve; as a rule, active = well fitted activation curve with a large enough effect; inconclusive = small, poorly fitted or top-dose-only effect; inactive = no such curve, though single readings can be large or run the other way.

Target: Cellular tumor antigen p53 (Homo sapiens) (UniProt P04637)
Sequence (P04637 whole entry, looked up): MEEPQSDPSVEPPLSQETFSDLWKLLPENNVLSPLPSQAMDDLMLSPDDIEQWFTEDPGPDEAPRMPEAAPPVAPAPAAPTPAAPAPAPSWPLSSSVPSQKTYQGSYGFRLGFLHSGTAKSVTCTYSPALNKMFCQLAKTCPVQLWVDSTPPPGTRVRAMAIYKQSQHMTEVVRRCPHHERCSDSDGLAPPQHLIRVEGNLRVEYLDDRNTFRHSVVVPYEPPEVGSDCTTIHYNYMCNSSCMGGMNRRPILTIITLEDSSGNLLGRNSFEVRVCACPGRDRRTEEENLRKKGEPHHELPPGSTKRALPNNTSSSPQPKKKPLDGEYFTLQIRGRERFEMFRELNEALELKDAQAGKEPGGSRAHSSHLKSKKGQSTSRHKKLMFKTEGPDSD
Assay: Primary qHTS for small molecule compounds that upregulate eGFP-tagged delta133p53alpha (in N-terminal) cells. (AID 2060322);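 note: cells pre-induced with doxycycline then dosed without doxycycline; series mostly up to about 56 µM; 0% = DMSO vehicle and 100% = reference activator; nearly all actives have a fitted effect of over 75% in size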
Conditions: NCI-H358 eGFP-delta133p53alpha fluorescence, 24 h; activation: hits give high values
Outline: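 NCI-H358 cells pre-induced 24 h with 10 ng/ml doxycycline for eGFP-delta133p53alpha, plated dox-free and exposed 24 h at 37C to titrated compounds. Fixed, Hoechst-stained; gated GFP peak intensity by laser scanning cytometry, normalized to DMSO (0%) and 57.5 uM 5-azacytidine (100%).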

SMILES	activation
OC[C@@H](O)[C@@H](O[C@@H]1O[C@H](CO)[C@H](O)[C@H](O)[C@H]1O)[C@H](O)[C@@H](O)CO	-8.37% (inactive)
CC1CCCCN1CCCOC(=O)c1ccc(OC2CCCCC2)cc1 (stereo not drawn)	-7.53% (inactive)
COC(=O)N/N=C/c1c[n+]([O-])c2ccccc2[n+]1[O-]	-30.1% (inactive)
C=CCNc1c(O)cc2c(O)c1C[C@@H](C)C[C@H](OC)[C@@H](O)[C@@H](C)C=C(C)[C@H](OC(N)=O)[C@@H](OC)C=CC=C(C)C(=O)N2	1.58% (inactive)
O=C(N[C@H](CO)[C@H](O)c1ccc([N+](=O)[O-])cc1)C(Cl)Cl	15.3% (inactive) and -2.04% (inactive)
C[C@@H]1CCC[C@H](C)N1	8.37% (inactive)
CC(=O)N[C@@H](Cc1ccc(O)cc1)C(=O)O	0.837% (inactive)
O=C1NC(=O)C(=Cc2ccc(-c3ccc(F)cc3)o2)S1	-1.63% (inactive)
NC1=N[C@@]2(c3cc(NC(=O)c4ccc(F)cn4)ccc3F)COC[C@@H]2CS1	87.4% (inactive)
CC(C)OC(=O)c1cc2c(OCC(O)CNC(C)(C)C)cccc2[nH]1 (stereo not drawn)	20.9% (inactive)
COc1cc(N)c(Cl)cc1C(=O)NC1CCN(Cc2ccccc2)CC1	17.6% (inactive)
CCN(CC)CC(=O)OCC(=O)[C@@]1(O)CC[C@H]2[C@@H]3CCC4=CC(=O)CC[C@]4(C)[C@H]3[C@@H](O)C[C@@]21C	-4.18% (inactive)
CC1(COc2ccc(CC3SC(=O)NC3=O)cc2)CCCCC1 (stereo not drawn)	-3.95% (inactive)
